For five compounds, Potency and activation results are on record in PubChem BioAssay (NCATS).

Experiment [1] can be described thus: NCATS anti-infectives library activity on HEK293 viability as a counter-qHTS vs the C. elegans viability qHTS (AID 1745854).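 Note: potency is the fitted concentration of half-maximal effect; HEK293 cells exposed to compounds for 24 hr before the viability read.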 The method in brief:
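Counter-screen for cytotoxicity: HEK293, 24 hr, 37C, compounds up to 41.7 uM final (a dilution series, 1:5). Readout CellTiter-Glo luminescence, 10 min RT. Digitonin control, 83.3 uM final.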

Experiment [2] is described as follows: NCATS anti-infectives library activity on the primary C. elegans qHTS viability assay (AID 1745855; calls by dose curve; note: potency is the fitted concentration of half-maximal effect). The procedure, abridged:
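GFP read-out by 488 nm laser cytometry at day 0, 3 and 7, gated on object perimeter, area and peak intensity, scored viability of PE254-GFP-FLuc worms exposed to compound in S medium with bacterial capsules at 21 °C.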

For experiment [3], the target named is Phospholipid hydroperoxide glutathione peroxidase GPX4 (Homo sapiens) (UniProt P36969). Kind of experiment: Primary qHTS Assay for Inhibitors of Recombinant Selenoprotein Glutathione Peroxidase 4 (GPX4) (AID 1845192). Note: % is set by controls: 0 for no effect and ±100 for the full control effect; nearly all actives have a fitted effect of over 65% in size. The method in brief:
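Steps: GPX4 plus compound, 30 min RT; add GR/GSH/NADPH master mix; start with cumene hydroperoxide; read 340/450 nm fluorescence at 0 and 15 min. Finals were 200 nM GPX4, 1 mM GSH, 0.5 mM CHP, 0.5 mM NADPH, 100 nM GR.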
A general note: In qHTS, concentration-response curves come from the screen itself.

Experiment [4] in a line: qHTS Assay for Identification of Small Molecule Agonists for Hypoxia Response Element Signaling Pathway (AID 914; active = well fitted activation curve with a large enough effect in the signal ratio, with a control signal flat, not every such curve was filed as active; the % refers to the signal ratio; note: % of control where 0% means no effect). Conditions: ME-180 (cervical carcinoma) HRE-bla reporter, beta-lactamase ratio, CoCl2, 17 h; activation: hits give high values. The procedure, abridged:
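HRE-bla ME-180 assay for agonist-like enhancement of an EC50 CoCl2 stimulus: 17 h at 37 degrees Celsius, CCF4 for 2.5 h, ratiometric 460/530 nm signal converted to %Activity and fitted to AC50.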

Experiment [5] in a line: S16 Schwann cell PMP22 intronic element firefly luciferase assay (AID 624032). Note: nearly all actives have a fitted effect of over 30% in size. Note: potency is the fitted concentration of half-maximal effect. The method in brief:
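Rat S16 Schwann cells stably carrying firefly luciferase driven by a PMP22 intronic element, in 10% FBS, treated 24 h at 37 C. ONE-Glo luminescence normalized to PTC124 control and DMSO (0%); curves classed by r2, magnitude and activity.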

The nature of experiment [6]: S16 Schwann cell PMP22 intronic element beta-lactamase assay (AID 624044; calls by dose curve;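 note: 0% = DMSO and -100% = potassium clavulanate positive control; nearly all actives have a fitted effect of over 15% in size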). Conditions: S16 rat Schwann cells, PMP22 element beta-lactamase FRET, 24 h; ratio activity, negative = inhibition: at 38.3 µM (top of the series) unless noted. The method in brief: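 Beta-lactamase reporter under a PMP22 intronic regulatory element in stable S16 rat Schwann cells; 24 h compound exposure. 460 nm blue signal normalized between DMSO (0%) and potassium clavulanate, with 535 nm FRET tracking viability; curves classed by r2 and response.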

The subject of another experiment is CP194. In words: qHTS profiling for inhibitors of Plasmodium falciparum proliferation (AID 504749).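 Note: 0% = DMSO vehicle and full inhibition = artemisinin control; nearly all actives have a fitted effect of over 60% in size.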 The note with it: P. falciparum in erythrocytes, SYBR Green DNA, 72 h; series mostly up to 28.7 µM. The method in brief:
(§1)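 Each compound contacts P. falciparum-infected red blood cells for 72 h at 37 C; lysis buffer (Tris, EDTA, saponin, Triton X, SYBR Green I) is added and fluorescence measured next morning; values normalized to controls.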

In the next experiment the test system is CP201. The experiment is described as above. Conditions: P. falciparum in erythrocytes, SYBR Green DNA, 72 h; series mostly up to 28.7 µM. The procedure, abridged:
as §1

A further experiment deals with CP211. The description is as above. The note with it: P. falciparum in erythrocytes, SYBR Green DNA, 72 h; series mostly up to 28.7 µM. The method in brief: as §1
A further experiment concerns CP266. Described as above. The note with it: P. falciparum in erythrocytes, SYBR Green DNA, 72 h; series mostly up to 12.8 µM. The procedure, abridged:
as §1

For the next experiment, the system named is CP269. The description is as above. Conditions: P. falciparum in erythrocytes, SYBR Green DNA, 72 h; series mostly up to 28.7 µM. The procedure, abridged:
as §1

In another experiment the test system is CP305. Described as above. The note with it: P. falciparum in erythrocytes, SYBR Green DNA, 72 h; series mostly up to 28.7 µM. The method in brief: as §1
The next experiment deals with CP315. The experiment is described as above. Conditions: P. falciparum in erythrocytes, SYBR Green DNA, 72 h; series mostly up to 28.7 µM. The procedure, abridged: as §1
The subject of the next experiment is CP325. Described as above. Conditions: P. falciparum in erythrocytes, SYBR Green DNA, 72 h; series mostly up to 28.7 µM. The procedure, abridged: as §1
The subject of the next experiment is CP329. Described as above. The note with it: P. falciparum in erythrocytes, SYBR Green DNA, 72 h; series mostly up to 28.7 µM. The procedure, abridged: as §1
The test system of another experiment is DIV14. The experiment is described as above. Conditions: P. falciparum in erythrocytes, SYBR Green DNA, 72 h; series mostly up to 28.7 µM. The method in brief: as §1
The test system of the next experiment is DIV17. Described as above. Conditions: P. falciparum in erythrocytes, SYBR Green DNA, 72 h; series mostly up to 28.7 µM. The method in brief: as §1
For a further experiment, the system named is DIV30. Described as above. The note with it: P. falciparum in erythrocytes, SYBR Green DNA, 72 h; series mostly up to 28.7 µM. The method in brief:
as §1

The test system of another experiment is GB4. The experiment is described as above. The note with it: P. falciparum in erythrocytes, SYBR Green DNA, 72 h; series mostly up to 28.7 µM. The procedure, abridged: as §1
The subject of the next experiment is PC26. The description is as above. The note with it: P. falciparum in erythrocytes, SYBR Green DNA, 72 h; series mostly up to 28.7 µM. The procedure, abridged:
as §1

Records with an inconclusive call do not appear. Unmarked numbers belong to inactive results. Active and inactive are the calls of the source. Unless noted, calls come from the whole dose curve; as a rule, active = well fitted curve in the direction sought with a large enough effect; inconclusive = small, poorly fitted or top-dose-only effect, or another doubt; inactive = no such curve, though single readings can be large; an effect the other way counts as inactive or inconclusive.

Chain of Phospholipid hydroperoxide glutathione peroxidase GPX4 (Homo sapiens) (P36969 whole entry, looked up): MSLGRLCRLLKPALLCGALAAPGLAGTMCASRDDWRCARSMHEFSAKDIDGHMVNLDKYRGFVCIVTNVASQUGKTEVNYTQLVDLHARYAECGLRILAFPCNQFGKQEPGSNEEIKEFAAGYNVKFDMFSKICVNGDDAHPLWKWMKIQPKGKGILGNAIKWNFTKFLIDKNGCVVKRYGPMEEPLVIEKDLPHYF

As for `COC(=O)[C@]1(C)CC[C@]2(C)CC[C@]3(C)C4=CC=C5C(=CC(=O)C(O)=C5C)[C@]4(C)CC[C@@]3(C)[C@@H]2C1`, the Potency in [1] was 1.12 µM (active); in [2] it was 9.16 µM (active).
As for `O=C(O)C1=CCCN(CCOC(c2ccc(C(F)(F)F)cc2)c2ccc(C(F)(F)F)cc2)C1`, the Potency entry in experiment [3] is “inactive”.
On to `C[C@@]12CC[C@H]3[C@@H](CC[C@@H]4C[C@H]5S[C@H]5C[C@]43C)[C@H]1CC[C@H]2O`, for which the activation in experiment [4] was 1.68%. Further, the Potency in experiment [5] is 7.75 µM (active). Moreover, the Potency entry (in [6]; with CP194; with CP201; in the experiment on CP211; with CP266; in the experiment with CP269) was “inactive” throughout. Also, the Potency entry in the experiment on CP305, with CP315, in the experiment on CP325, with CP329, in the experiment with DIV14 and with DIV17 was “inactive” in each case. Moreover, the Potency result with DIV30, in the experiment on GB4 and in the experiment on PC26 was “inactive” each time.
For `C[C@H](N)[C@@H](O)c1ccccc1`, the Potency result (in experiment [5]; in experiment [6]; in the experiment on CP194; with CP201; in the experiment with CP211; in the experiment on CP266) was “inactive” in each case. For the same compound, the Potency entry with CP269, in the experiment on CP305, with CP315, with CP325, in the experiment on CP329 and in the experiment with DIV14 was “inactive” in each case. Besides, the Potency entry in the experiment with DIV17, in the experiment on DIV30, in the experiment with GB4 and in the experiment on PC26 was “inactive” in each case.
As for `CC(C)[C@@]1(NC(=O)[C@@H]2C[C@H]3c4cccc5[nH]cc(c45)C[C@@H]3N(C)C2)O[C@]2(O)[C@H]3CCCN3C(=O)CN2C1=O`, the activation in [4] was 9.33%.
